Records with an inconclusive call do not appear. Activity calls are given as the source filed them. The call rests on the fitted dose curve; in most records, active means well fitted curve in the direction sought with a large enough effect; inconclusive means small, poorly fitted or top-dose-only effect, or another doubt; inactive means no such curve, though single readings can be large; an effect the other way counts as inactive or inconclusive.
Tests used:
[1] = qHTS assay for measurement of the activity of small molecule inhibitors on Zika virus induced Caspase-3 activity in human iPSC derived neural progenitor cells (hNPCs) (AID 1224857); further: % of control where 0% means no effect; nearly all actives have a fitted effect of over 65% in size
Method in brief: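 Values are percent inhibition of virus-induced caspase-3/7 signal, scaled between uninfected cells and ZIKV-infected cells. Infection used 2 FFU/cell for 6 h after 1 h compound exposure.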

[2] = qHTS assay for measurement of the activity of small molecule inhibitors on Zika virus induced Caspase-3 activity in human astrocytoma cells (AID 1224859);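 further: plate controls were ZIKV-infected untreated cells for no effect and uninfected cells for full effect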
Method in brief: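 Compound added 1 h pre-infection; ZIKV 2 FFU/cell on SNB-19 cells, 6 h, 37 C/5% CO2. Caspase-Glo 3/7 luminescence; values as % inhibition of ZIKV-induced caspase activity.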

[3] = qHTS assay to identify small molecule inhibitors of chordoma cells - UCH-1 (AID 1259355); further: on the % scale 0 is the no-effect control and ±100 the full control effect; nearly all actives have a fitted effect of over 55% in size
Method in brief: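 Cells (800/well) were seeded and left overnight at 37 C, 5% CO2, then treated with drugs at 15 concentrations plus a combination mix of auranofin, camptothecin, doxorubicin, rubitecan and topotecan. Viability after 48hr was read by CellTiter-Glo luminescence.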

[4] = qHTS assay to identify small molecule inhibitors of chordoma cells - UCH-2 (AID 1259356); further: series mostly up to about 46 µM; on the % scale 0 is the no-effect control and ±100 the full control effect
[5] = P-glycoprotein substrates identified in KB-8-5-11 adenocarcinoma cell line, qHTS therapeutic library screen (AID 1346987); settings: outcome: dose series up to 44.5 µM; further: series mostly up to about 44 µM; on the % scale 0 is the no-effect control and ±100 the full control effect; nearly all actives have a fitted effect of over 65% in size
Method in brief: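 KB-8-5-11, a colchicine-selected P-gp-overexpressing KB-3-1 subline, was grown without colchicine for the assay. Cells were seeded at 500 cells/well, dosed in concentration-response and incubated 72 h at 37 degree C, 5% CO2. Viability was read by CellTiter-Glo luminescence.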

[6] = NS1 protein of Zika virus - qHTS assay to identify small molecule inhibitors in human HEK 293 cells (AID 1347053);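 further: series mostly up to about 46 µM; plate controls were infected untreated cells for no effect and uninfected cells for full effect; nearly all actives have a fitted effect of over 55% in size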
Method in brief: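 HEK 293 cells, seeded 20 h at 37 C, were pretreated with compound 1 h, then infected with ZIKV MR766 (MOI = 0.5) for 24 h. NS1 was read by TR-FRET with two anti-NS1 antibodies, normalized to uninfected and infected wells.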

[7] = qHTS of pediatric cancer cell lines to identify multiple opportunities for drug repurposing: Primary screen for TC32 cells (AID 1347089); further: on the % scale 0 is the no-effect control and ±100 the full control effect; nearly all actives have a fitted effect of over 60% in size
Method in brief: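 Measured quantity: luminescence from CellTiter-Glo, reflecting metabolically active TC32 cells following 48 h of compound. Curves came straight from multi-point titrations, with 8 or 11 points in primary and 11 in confirmatory screening.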

[8] = qHTS of pediatric cancer cell lines to identify multiple opportunities for drug repurposing: Primary screen for DAOY cells (AID 1347090);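 further: series mostly up to about 46 µM; plate controls were DMSO for no effect and bortezomib for full effect; nearly all actives have a fitted effect of over 55% in size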
Method in brief: (§1)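 Viability measured as metabolically active cells via CellTiter-Glo luminescence following 48 hours of compound exposure, 11-point dilutions in confirmatory testing. 500-1,000 cells/well plated 5 hours before dosing; controls were DMSO and 2.3 µM bortezomib.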

[9] = qHTS of pediatric cancer cell lines to identify multiple opportunities for drug repurposing: Primary screen for SJ-GBM2 cells (AID 1347091);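 further: plate controls were DMSO neutral control for no effect and bortezomib for full effect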
Method in brief: as §1

[10] = qHTS of pediatric cancer cell lines to identify multiple opportunities for drug repurposing: Primary screen for A673 cells (AID 1347092); further: on the % scale 0 is the no-effect control and ±100 the full control effect; nearly all actives have a fitted effect of over 45% in size
Method in brief: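 Cells are plated, rested 5 h, dosed by pintool, incubated 48 h, then lysed with CellTiter-Glo and read by luminescence. DMSO is the neutral control; bortezomib at 2.3 uM final is the positive control.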

[11] = qHTS of pediatric cancer cell lines to identify multiple opportunities for drug repurposing: Primary screen for SK-N-MC cells (AID 1347093);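 further: series mostly up to about 46 µM; plate controls were DMSO neutral control for no effect and bortezomib for full effect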
Method in brief: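 Metabolically active cells were quantified by ATP-dependent luminescence (CellTiter-Glo, 15 min at room temperature) following 48 h treatment. Cells had been plated at 500-1,000 per well and settled for 5 h beforehand.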

[12] = qHTS of pediatric cancer cell lines to identify multiple opportunities for drug repurposing: Primary screen for BT-37 cells (AID 1347094);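 further: series mostly up to about 57 µM; plate controls were DMSO for no effect and bortezomib for full effect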
Method in brief: (§2)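 500-1,000 cells/well; 5 h pre-incubation 37 °C/5% CO2; compound pinned; 48 h; CellTiter-Glo, 15 min RT; luminescence. MIPE 11-pt from 0.78 nM, NPC 8-pt from 0.59 nM final. Bortezomib 2.3 µM final as positive control.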

[13] = qHTS of pediatric cancer cell lines to identify multiple opportunities for drug repurposing: Primary screen for NB-EBc1 cells (AID 1347095);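 further: plate controls were DMSO neutral control for no effect and bortezomib for full effect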
Method in brief: as §2

[14] = qHTS of pediatric cancer cell lines to identify multiple opportunities for drug repurposing: Primary screen for U-2 OS cells (AID 1347096);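 further: plate controls were DMSO wells for no effect and bortezomib positive control wells for full effect; nearly all actives have a fitted effect of over 50% in size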
Method in brief: (§3)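 Viability after 48 h compound treatment at 37C, 500-1,000 cells/well, read as ATP luminescence with CellTiter-Glo. Primary screens used 11-point (MIPE, 0.78 nM-46 µM) or 8-point (NPC, 0.59 nM-46 µM) final concentrations; follow-up screens used 11-point dilutions.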

[15] = qHTS of pediatric cancer cell lines to identify multiple opportunities for drug repurposing: Primary screen for SK-N-SH cells (AID 1347098);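 further: DMSO served as neutral control and bortezomib at 2.3 µM as positive control; on the % scale 0 is the no-effect control and ±100 the full control effect; nearly all actives have a fitted effect of over 65% in size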
Method in brief: (§4)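 Cells (500-1,000/well) rested 5 h, then received compounds for 48 h; metabolically active cells were measured by CellTiter-Glo luminescence. Final concentrations spanned up to 46 µM (MIPE, 11-point) or 0.59 nM-46 µM (NPC, 8-point) in primary screens, 11-point in follow-ups.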

[16] = qHTS of pediatric cancer cell lines to identify multiple opportunities for drug repurposing: Primary screen for NB1643 cells (AID 1347099);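 further: plate controls were DMSO neutral control for no effect and bortezomib positive control for full effect; nearly all actives have a fitted effect of over 50% in size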
Method in brief: as §2

[17] = qHTS of pediatric cancer cell lines to identify multiple opportunities for drug repurposing: Primary screen for LAN-5 cells (AID 1347100);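 further: plate controls were DMSO neutral control for no effect and bortezomib positive control for full effect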
Method in brief: as §3

[18] = qHTS of pediatric cancer cell lines to identify multiple opportunities for drug repurposing: Primary screen for BT-12 cells (AID 1347101);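 further: plate controls were DMSO for no effect and bortezomib positive control for full effect; nearly all actives have a fitted effect of over 25% in size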
Method in brief: as §4

[19] = qHTS of pediatric cancer cell lines to identify multiple opportunities for drug repurposing: Primary screen for Saos-2 cells (AID 1347097); further: on the % scale 0 is the no-effect control and ±100 the full control effect; nearly all actives have a fitted effect of over 40% in size
Method in brief: as §2

Nc1c2c(nc3c1CCC3)CCCC2
inactive: outcome [1] | outcome [2] | outcome [3] | outcome [4] | outcome [5] | outcome [6] | outcome [7] | outcome [8] | outcome [9] | outcome [10] | Potency [11] | outcome [12] | outcome [13] | outcome [14] | outcome [15] | Potency [16] | outcome [17] | outcome [18]

CC(=O)Oc1cccc(C)c1
inactive: outcome [1] | outcome [2] | outcome [3] | outcome [4] | outcome [5] | outcome [6] | outcome [7] | outcome [8] | outcome [9] | outcome [10] | Potency [11] | outcome [12] | outcome [13] | outcome [14] | outcome [19] | Potency [16] | outcome [17] | outcome [18]

O=C(Cn1ccnc1[N+](=O)[O-])NCc1ccccc1
inactive: outcome [1] | outcome [2] | outcome [3] | outcome [4] | outcome [5] | outcome [6] | outcome [7] | outcome [8] | outcome [9] | outcome [10] | Potency [11] | outcome [12] | outcome [13] | outcome [14] | outcome [19] | outcome [15] | Potency [16] | outcome [17] | outcome [18]

Cc1ncc(CO)c(CN)c1O
inactive: outcome [1] | outcome [2] | outcome [3] | outcome [4] | outcome [5] | outcome [6] | outcome [7] | outcome [8] | outcome [9] | outcome [10] | Potency [11] | outcome [12] | outcome [13] | outcome [14] | outcome [19] | outcome [15] | Potency [16] | outcome [17] | outcome [18]

CC(C)(C)NCC(O)COc1cccc2c1CCC(=O)N2 (stereo not given)
inactive: outcome [1] | outcome [2] | outcome [3] | outcome [4] | outcome [5] | outcome [6] | outcome [7] | outcome [8] | outcome [9] | outcome [10] | Potency [11] | outcome [12] | outcome [13] | outcome [14] | outcome [19] | Potency [16] | outcome [17] | outcome [18]

CC(=O)N[C@@H](Cc1ccc(O)cc1)C(=O)O
inactive: outcome [1] | outcome [2] | outcome [3] | outcome [4] | outcome [5] | outcome [6] | outcome [7] | outcome [8] | outcome [9] | outcome [10] | Potency [11] | outcome [12] | outcome [13] | outcome [14] | outcome [15] | Potency [16] | outcome [17] | outcome [18]

C[C@H]1COc2c(C3(N)CC3)c(F)cc3c(=O)c(C(=O)O)cn1c23
inactive: outcome [1] | outcome [2] | outcome [3] | outcome [4] | outcome [5] | outcome [6] | outcome [7] | outcome [8] | outcome [9] | outcome [10] | Potency [11] | outcome [12] | outcome [13] | outcome [14] | outcome [19] | outcome [15] | Potency [16] | outcome [17] | outcome [18]

Cc1cc(-n2nc3ccc(Cl)cc3n2)c(O)c(C(C)(C)C)c1
inactive: outcome [1] | outcome [2] | outcome [3] | outcome [4] | outcome [5] | outcome [6] | outcome [7] | outcome [8] | outcome [9] | outcome [10] | Potency [11] | outcome [12] | outcome [13] | outcome [14] | outcome [19] | Potency [16] | outcome [17] | outcome [18]

CCN[C@H]1CN(CCCOC)S(=O)(=O)c2sc(S(N)(=O)=O)cc21
inactive: outcome [1] | outcome [2] | outcome [3] | outcome [4] | outcome [5] | outcome [6] | outcome [7] | outcome [8] | outcome [9] | outcome [10] | Potency [11] | outcome [12] | outcome [13] | outcome [14] | outcome [15] | Potency [16] | outcome [17] | outcome [18]

CCN(CC)CCc1nc(-c2ccccc2)no1
inactive: outcome [1] | outcome [2] | outcome [3] | outcome [4] | outcome [5] | outcome [6] | outcome [7] | outcome [8] | outcome [9] | outcome [10] | Potency [11] | outcome [12] | outcome [13] | outcome [14] | outcome [19] | Potency [16] | outcome [17] | outcome [18]

CCCCCCCCCCOc1cc2c(=O)c(C(=O)OCC)c[nH]c2cc1OCC
inactive: activity change, negative = inhibition [1] 9.1% [at 4.53 µM] | activity change, negative = inhibition [2] -3.7% [at 4.53 µM] | outcome [3] | outcome [4] | outcome [5] | activity change, negative = inhibition [6] -16.6% [at 4.81 µM] | activity change, negative = cytotoxic [7] 8.44% [at 4.81 µM] | activity change, negative = cytotoxic [8] -4.32% [at 4.84 µM] | activity change, negative = cytotoxic [9] 5.74% [at 4.84 µM] | activity change, negative = cytotoxic [10] -6.98% [at 4.84 µM] | activity change, negative = cytotoxic [11] -8.08% [at 4.84 µM] | activity change, negative = cytotoxic [12] 9.52% [at 6.03 µM] | activity change, negative = cytotoxic [13] 9.4% [at 4.84 µM] | activity change, negative = cytotoxic [14] 0.999% [at 4.84 µM] | activity change, negative = cytotoxic [15] 2.61% [at 6 µM] | activity change, negative = cytotoxic [16] 5.42% [at 4.84 µM] | activity change, negative = cytotoxic [17] 22.4% [at 4.84 µM] | activity change, negative = cytotoxic [18] 6.24% [at 6.03 µM]

Cc1ccccc1N=Nc1ccc(N=Nc2c(O)ccc3ccccc23)c(C)c1
inactive: outcome [1] | outcome [2] | outcome [3] | outcome [4] | outcome [5] | outcome [6] | outcome [7] | outcome [8] | outcome [9] | outcome [10] | Potency [11] | outcome [12] | outcome [13] | outcome [14] | outcome [19] | outcome [15] | Potency [16] | outcome [17] | outcome [18]

CC[N+](C)(CC)CCOC(=O)C1c2ccccc2Oc2ccccc21
inactive: outcome [1] | outcome [2] | outcome [3] | outcome [4] | outcome [5] | outcome [6] | outcome [7] | outcome [8] | outcome [9] | outcome [10] | Potency [11] | outcome [12] | outcome [13] | outcome [14] | outcome [19] | Potency [16] | outcome [17] | outcome [18]

O=S1(=O)OC(c2ccc(O)cc2)(c2ccc(O)cc2)c2ccccc21
inactive: outcome [1] | outcome [2] | outcome [3] | outcome [4] | outcome [5] | outcome [6] | outcome [7] | outcome [8] | outcome [9] | outcome [10] | Potency [11] | outcome [12] | outcome [13] | outcome [14] | outcome [15] | Potency [16] | outcome [17]
